# According to the supplement of paper PMC8728848:
# The entries come from a sample that favours the strongest signals as a whole.
# B1: TIM-1 (Mus musculus), AAL35774 (protein)
# chain: MNQIQVFISGLILLLPGAVDSYVEVKGVVGHPVTLPCTYSTYRGITTTCWGRGQCPSSACQNTLIWTNGHRVTYQKSSRYNLKGHISEGDVSLTIENSVESDSGLYCCRVEIPGWFNDQKVTFSLQVKPEIPTRPPTRPTTTRPTATGRPTTISTRSTHVPTSIRVSTSTPPTSTHTWTHKPEPTTFCPHETTAEVTGIPSHTPTDWNGTVTSSGDTWSNHTEAIPPGKPQKNPTKGFYVGICIAALLLLLLVSTVAITRYILMKRKSASLSVVAFRVSKIEALQNAAVVHSRAEDNIYIVEDRP
# What was measured:
# Experiment in all cases: glycan array binding signal (z-score within array); higher = stronger binding
# Conditions in all cases: glycan notation: IUPAC condensed, linker removed
# [1] = biological target: Fuc(a1-2)[GalNAc(a1-3)]Gal(b1-4)GlcNAc
# Method in brief: (§1)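 Arrays were curated from the Consortium for Functional Glycomics database, 3228 in total, and kept only where the protein sequence was available. Binding is expressed as a within-array Z-score. This score was averaged across arrays of the same protein sequence at different concentrations or buffers and across linkers, and negative values can be read as non-binding.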
# [2] = biological target: Gal(a1-3)Gal(b1-3)Glc
# Method in brief: as §1
# [3] = biological target: Gal(a1-3)Gal(b1-4)[Fuc(a1-3)]GlcNAc
# Method in brief: as §1
# [4] = biological target: Gal(a1-4)Gal(b1-4)Gal
# Method in brief: as §1
# [5] = biological target: Gal3S(b1-3)GlcNAc
# Method in brief: as §1
# [6] = biological target: Gal6S(b1-4)Glc
# Method in brief: as §1
# [7] = biological target: GlcA(b1-3)Gal
# Method in brief: as §1
# [8] = biological target: GlcA(b1-6)Gal
# Method in brief: as §1
# [9] = biological target: GlcNAc(b1-3)[GlcNAc(b1-6)]GlcNAc
# Method in brief: as §1
# [10] = biological target: GlcNAc(b1-4)GlcNAc(b1-4)GlcNAc(b1-4)GlcNAc(b1-4)GlcNAc
# Method in brief: as §1
# [11] = biological target: Neu5Ac(a2-3)Gal(b1-4)[Fuc(a1-3)]GlcNAc
# Method in brief: as §1
# [12] = biological target: Neu5Ac(a2-3)Gal(b1-4)[Fuc(a1-3)]GlcNAc(b1-3)Gal
# Method in brief: as §1
# [13] = biological target: Neu5Ac(a2-3)GalNAc(b1-4)GlcNAc
# Method in brief: as §1
# [14] = biological target: Neu5Ac(a2-3)[GalNAc(b1-4)]Gal(b1-4)Glc
# Method in brief: as §1
# [15] = biological target: Neu5Ac(a2-3)[Neu5Ac(a2-6)]GalNAc
# Method in brief: as §1
# [16] = biological target: Neu5Ac(a2-6)Gal(b1-4)GlcNAc(b1-3)Gal(b1-4)[Fuc(a1-3)]GlcNAc(b1-3)Gal(b1-4)[Fuc(a1-3)]GlcNAc
# Method in brief: as §1
# [17] = biological target: Neu5Ac(a2-6)GalNAc
# Method in brief: as §1
binder,measurement,setting,value
B1,glycan array binding signal (z-score),[1],-0.268
same,glycan array binding signal (z-score),[2],-0.335
same,glycan array binding signal (z-score),[3],2.6
same,glycan array binding signal (z-score),[4],1.46
same,glycan array binding signal (z-score),[5],-0.247
same,glycan array binding signal (z-score),[6],-0.128
same,glycan array binding signal (z-score),[7],2.46
same,glycan array binding signal (z-score),[8],2.12
same,glycan array binding signal (z-score),[9],-0.61
same,glycan array binding signal (z-score),[10],1.29
same,glycan array binding signal (z-score),[11],-0.451
same,glycan array binding signal (z-score),[12],-0.414
same,glycan array binding signal (z-score),[13],-0.411
same,glycan array binding signal (z-score),[14],-0.433
same,glycan array binding signal (z-score),[15],0.386
same,glycan array binding signal (z-score),[16],-0.125
same,glycan array binding signal (z-score),[17],-0.529
